This passage reports Potency results from PubChem BioAssay (NCATS).

Experiment [1] can be described thus: BET inhibitor-based combinations targeting novel dependencies in MECOM-rearranged (r) AML: MV-4-11 cell line (AID 2202233). Note: nearly all actives have a fitted effect of over 45% in size. The conditions noted are these: MV-4-11 AML viability, CellTiter-Glo luminescence, 48 h; series mostly up to 46 µM. The essentials:
(§1)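 Normalized to DMSO and empty-well controls, the luminescence data from CellTiter-Glo after 48 hr drug exposure were fitted across 11 concentrations. Reported metrics are area under the dose-response curve and its Z-transformed form.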
A general note: ATP-based viability assays read luminescence as a measure of living cells.

Experiment [2] in a line: BET inhibitor-based combinations targeting novel dependencies in MECOM-rearranged (r) AML: HNT-34 cell line (AID 2202234). Note: nearly all actives have a fitted effect of over 35% in size. Conditions: HNT-34 AML viability, CellTiter-Glo luminescence, 48 h; series mostly up to 46 µM. The essentials: as §1
Experiment [3] in a line: BET inhibitor-based combinations targeting novel dependencies in MECOM-rearranged (r) AML: UCSD-AML1 cell line (AID 2202235). Note: nearly all actives have a fitted effect of over 40% in size. The conditions noted are these: UCSD-AML1 AML cells viability, CellTiter-Glo, 48 h; series mostly up to 46 µM. The essentials: as §1
Experiment [4] can be described thus: BET inhibitor-based combinations targeting novel dependencies in MECOM-rearranged (r) AML: AML-194 cell line (AID 2202237; note: nearly all actives have a fitted effect of over 40% in size). The conditions noted are these: AML-194 (MECOM-r AML) viability, CellTiter-Glo, 48 h; series mostly up to 46 µM. The essentials:
(§2)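 Here, 11-point titrations of each agent were applied to 500 seeded cells and incubated 48 hr; CellTiter-Glo signal, scaled against DMSO and empty wells, was integrated as AUC, then Z-scored within the individual line.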

The nature of experiment [5]: BET inhibitor-based combinations targeting novel dependencies in MECOM-rearranged (r) AML: AML-191 cell line (AID 2202236; note: nearly all actives have a fitted effect of over 35% in size). The conditions noted are these: AML-191 viability, CellTiter-Glo luminescence, 48 h; series mostly up to 46 µM. The essentials:
as §2

Structures are written as SMILES. Results filed as inconclusive are left out. Active and inactive are the calls of the source. Calls come from the whole dose curve; as a rule, active = well fitted curve in the direction sought with a large enough effect; inconclusive = small, poorly fitted or top-dose-only effect, or another doubt; inactive = no such curve, though single readings can be large; an effect the other way counts as inactive or inconclusive.
Potency is the fitted concentration of half-maximal effect.

As for `Cc1ccc(-c2nc(N)nc3c2nnn3Cc2cccc(CO[C@H]3CCOC3)n2)o1`, the Potency result in experiment [1], in experiment [2], in experiment [3] and in experiment [4] was “inactive” throughout.

With `C[C@H]1CNC(=O)c2cnn3ccc(nc23)N[C@H](C)c2cc(F)ccc2O1`, the Potency in experiment [1] is 1.32 µM (active); in experiment [2] it was 0.833 µM (active); in experiment [3] it was 0.833 µM (active).

In the case of `CCc1ccc(N(CC(C)C)S(=O)(=O)c2ccc(OCC3CCOCC3)c(CO)c2)cc1`, in experiment [1], the Potency was 18.6 µM (active). Besides, the Potency result in experiment [3] was “inactive”.

Consider `C[C@@H]1CC[C@@]2(OC1)OC1CC3C4CC=C5CC(O)CCC5(C)C4CCC3(C)C1[C@@H]2C` (stereo not given in full), for which the Potency result in experiment [1] and in experiment [3] was “inactive” throughout.

Turning to `C=CCNC1=C2C[C@@H](C)C[C@H](OC)[C@H](O)[C@@H](C)/C=C(\C)[C@H](OC(N)=O)[C@@H](OC)/C=C\C=C(/C)C(=O)NC(=CC1=O)C2=O`, the Potency is 1.86 µM (active) in experiment [1]; 11.8 µM (active) in experiment [2]; 10.5 µM (active) in experiment [3]; 18.6 µM (active) in experiment [5]; 16.6 µM (active) in experiment [4].

With `COc1ccc(/C=C\c2cc(OC)c(OC)c(OC)c2)cc1O`, the results for the Potency in experiment [1], in experiment [3] and in experiment [5] were 0.0132 µM (active), 0.0118 µM (active) and 0.0132 µM (active), respectively.

On to `Cn1ncc(NC(=O)c2nc(-c3c(F)cccc3F)sc2N)c1N1CC[C@@H](N)[C@H](F)CC1`, for which the Potency in experiment [1] is 2.63 µM (active); in experiment [2], 2.09 µM (active); in experiment [3], 0.0934 µM (active).

Turning to `Cc1[nH]c(/C=C2\C(=O)Nc3ccc(S(=O)(=O)Cc4c(Cl)cccc4Cl)cc32)c(C)c1C(=O)N1CCC[C@@H]1CN1CCCC1`, the Potency was 5.9 µM (active) in experiment [1], 18.6 µM (active) in experiment [2], 9.34 µM (active) in experiment [5] and 9.34 µM (active) in experiment [4].

As for `Clc1ccc(C(Cn2ccnc2)OCc2ccsc2Cl)c(Cl)c1` (stereo not given), the Potency in experiment [1] was 23.5 µM (active); in experiment [2], 18.6 µM (active); in experiment [5], 23.5 µM (active); in experiment [4], 23.5 µM (active).
